From PubChem BioAssay AID1053197 (The Scripps Research Institute Molecular Screening Center, 2014)
The whole screen tested about 370,000 compounds, of which about 2,600 (0.7%) were called active. The sample holds actives, similar compounds and a random draw of the others, so the mix is not that of the screen. A number with no mark means an inactive call.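 Rule for the calls: active = inhibition above a cutoff: mean of compounds within the control limits plus 3 SD of those (cut at about 17% in these data); inactive = the rest.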

These compounds were tested against Sialate O-acetylesterase (Homo sapiens) (UniProt Q9HAT2) (assay: human SIAE inhibitors, primary screen, biochemical, fluorescence polarization, FP-Rh probe, 1536-well HTS (AID 1053197;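 note: 0% = plate median of compound wells and 100% = probe without SIAE protein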)). Conditions: SIAE FP-Rh probe binding, at 9.66 µM, stronger effect = higher value.
Chain of Sialate O-acetylesterase (Homo sapiens) (Q9HAT2 whole entry, looked up): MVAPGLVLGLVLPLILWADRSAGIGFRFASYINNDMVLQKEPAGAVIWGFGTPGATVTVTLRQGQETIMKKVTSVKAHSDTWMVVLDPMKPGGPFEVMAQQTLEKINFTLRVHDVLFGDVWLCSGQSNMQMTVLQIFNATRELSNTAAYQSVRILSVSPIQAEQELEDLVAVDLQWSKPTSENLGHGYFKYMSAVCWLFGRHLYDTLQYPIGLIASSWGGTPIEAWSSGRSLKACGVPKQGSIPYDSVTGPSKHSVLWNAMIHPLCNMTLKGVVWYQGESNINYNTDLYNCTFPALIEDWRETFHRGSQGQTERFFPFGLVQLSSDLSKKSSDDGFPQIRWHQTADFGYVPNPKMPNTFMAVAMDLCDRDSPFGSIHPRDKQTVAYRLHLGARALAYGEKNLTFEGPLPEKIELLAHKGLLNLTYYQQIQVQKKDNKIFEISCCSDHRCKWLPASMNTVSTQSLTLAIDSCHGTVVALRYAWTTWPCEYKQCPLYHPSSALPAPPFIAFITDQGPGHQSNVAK

Row | Structure (SMILES) | inhibition
1 | COc1ccc2[nH]c3c(C)c4cc[n+](C)cc4c(C)c3c2c1 | 3.4%
2 | CSc1ccc(Oc2cccc3c2S(=O)(=O)N([C@H](C)c2ccccc2)C[C@@H](COCc2ccccc2)O3)cc1C | -4.88%
3 | Cc1ccc(C2=CCN(C)C(=O)N2c2ccc(Cl)cc2)cc1 | -0.37%
4 | O=C(NCc1cccs1)C1CCCN(S(=O)(=O)c2ccc([N+](=O)[O-])cc2)C1 (stereo not drawn) | 3.31%
5 | O=C1CC(c2ccc3c(c2)OCO3)N=C2N(CC3CC3)C/C(=C/c3ccccc3)N12 (stereo not drawn) | 6.68%
6 | CCOc1ccc(NC(=O)CSc2nc3ccccc3c(=O)n2Cc2cccs2)cc1 | 0.33%
7 | O=C1CC[C@@H](COc2ccc3[nH]cc(-c4ccccc4)c3c2-c2ccccc2)N1 | 3.06%
8 | COc1ccc(-n2c(SCC(=O)Nc3ccccc3-c3ccccc3)nnc2-c2cccnc2)cc1 | 4.69%
9 | CCN(/N=C/c1ccccc1)c1cc(=O)n(C)c(=O)[nH]1 | 10.2%
10 | O=C(NCc1ccc(Cl)cc1)C1CCCN(c2nc3ccccc3o2)C1 (stereo not drawn) | 1.99%
11 | O=C(Nc1cccc(Cl)c1)OC1CC2CC1[C@H]1CCCCN1[C@H]2Cc1ccccc1 (stereo partly drawn) | -4.13%
12 | O=C(CSc1nc2ccccc2n1Cc1ccccc1Cl)N/N=C\c1c[nH]c2ccccc12 | -8.22%
13 | Cc1ccc(C2Nc3cccc4cccc(c34)N2)cc1 | 29.6% (active)
14 | COCCCNC(=O)C[C@H]1C[C@@]2(C(=O)OC)C(=C[C@H](C(C)(C)C)O[C@@H]2C)N(Cc2ccc(Cl)cc2Cl)C1=O | -5.63%
15 | CC1CC(C)CN(C/C=C/c2ccccc2[N+](=O)[O-])C1 (stereo not drawn) | 2.91%
16 | CN(Cc1ccc(C(F)(F)F)cc1)C(=O)[C@H]1O[C@@H](n2cnc3c(N)ncnc32)[C@H](O)[C@@H]1O | 81.3% (active)
17 | CCOc1ccc(Oc2c(Cl)cnn(-c3ccc(C)cc3)c2=O)cc1 | -1.82%
18 | CCOc1ccc(Nc2nc(Cc3nnc(SCC(=O)c4ccc(C)cc4)o3)cs2)cc1 | 18.2% (active)
19 | Cc1ccc(C(=O)N(Cc2ccccn2)CC2CCCO2)cc1 (stereo not drawn) | -2.59%
20 | O=C(OCc1nc2ccccc2[nH]1)C1CCCCC1 | 0.98%
21 | COC(=O)C1CN(CCc2ccccc2)CCS(=O)(=O)N1Cc1ccc(F)cc1 (stereo not drawn) | 4.17%
22 | Cc1cc(C)n2ncc(C(=O)Nc3ccc4c(c3)OCCO4)c2n1 | 13.6%
23 | CCN(/N=C/c1ccc(N(C)C)cc1)c1nc2ccccc2[nH]1 | 4.94%
24 | Cc1ccc(Nc2nc(-c3ccc(O)cc3O)cs2)nc1 | 20.7% (active)
25 | C/C(=N\NC(N)=S)c1cccnc1 | 1.42%
26 | CCOC(=O)c1ccccc1N1C(=O)C2Sc3[nH]c(=O)sc3C(/C=C/c3ccccc3)C2C1=O (stereo not drawn) | 15.9%
27 | CC(=O)c1cc(-c2ccc3ccccc3c2)c(=O)n2c1CCC2 | -1.29%

Row | Structure (SMILES) | inhibition
28 | O=C(Nc1cccc(Cc2ccccc2)c1)Nc1ccc2nc([C@@H]3O[C@H](CO)[C@@H](O)[C@H](O)[C@H]3O)[nH]c2c1 | 21% (active)
29 | CS(=O)(=O)N1CCN(C(=O)CSc2ccccc2)CC1 | -3.36%
30 | CC(C)N1CCCCC(NC(=O)c2ccc3ccccc3c2)C1=O (stereo not drawn) | -1.26%
31 | O=C(NC1CCCCN(Cc2ccc(Cl)cc2)C1=O)c1ccc(Br)cc1 (stereo not drawn) | -3.06%
32 | CN(C)c1ccc(N/C=C/C(=O)C(F)(F)F)cc1 | 17.9% (active)
33 | COCCOC(=O)c1sc(=S)n(CCOC)c1N | 35.8% (active)
34 | O=C(CC[C@H]1O[C@@H](n2ccc(=O)[nH]c2=O)[C@H](O)[C@@H]1O)N[C@H](Cc1ccccc1)C(=O)NCCCN1CCCC1=O | 47.1% (active)
35 | COc1ccc(-c2ccc3nnc(SCC(=O)Nc4ccc(NC(C)=O)cc4)n3n2)cc1 | -23.3%
36 | CC(=O)Nc1ccc(/C=N/Nc2ccc(C(=O)c3c(C)cc4ccccn34)cc2[N+](=O)[O-])cc1 | 9.63%
37 | CC(=O)NS(=O)(=O)c1ccc(N/C(N)=N/c2nc(C)cc(C)n2)cc1 | -5.5%
38 | COc1ccc(CCNC(=O)C2CCCN(S(=O)(=O)c3ccc(OC)cc3)C2)cc1 (stereo not drawn) | -4.52%
39 | O=c1[nH]n(-c2ccc([N+](=O)[O-])cc2)c(=O)c2ccccc12 | 31.2% (active)
40 | O=C(CSc1nc2c(c(=O)[nH]1)CCCC2)N1CCCCC1 | 1.16%
41 | CCCCC(=O)N[C@@H]1CC[C@@]23CCCN2C(=O)CCC[C@H]3[C@H]1C | -5.34%
42 | CC(C)N1CCCCC(NC(=O)C(C)(C)C)C1=O (stereo not drawn) | -4.73%
43 | Nc1[nH]c(/C=C2/CCCCC2n2[nH]c(=O)n(-c3ccccc3)c2=O)c(Cc2ccccc2)[n+]1Cc1ccccc1 (stereo not drawn) | 10.8%
44 | CCC(CO)Nc1cccc2c1S(=O)(=O)N(Cc1cn(Cc3ccccc3C(F)(F)F)nn1)Cc1ccccc1O2 (stereo not drawn) | 7.92%
45 | NNc1nc2c(Cl)cccc2s1 | 17.2% (active)
46 | Cc1ccc(S(=O)(=O)N2CCOCC2)cc1C(=O)Nc1ccccc1N1CCCC1 | 12.1%
47 | CCn1c(SCC(C)=O)nc2sc3c(c2c1=O)CCCC3 | 0.4%
48 | Cc1ccc(N2C(=O)C3N=NN(CC(=O)N4N=C(c5cccc6ccccc56)CC4c4ccccc4)C3C2=O)cc1 (stereo not drawn) | -11.7%
49 | C=CS(=O)(=O)N(Cc1nnn(Cc2ccccc2)c1Br)[C@H](C(=O)OC)C(C)C | 2.36%
50 | Cc1nc(N2CCOCC2)sc1C(=O)NN | 4.29%
51 | CCC(=O)Nc1ccc2c(c1)C(=O)N(C)[C@H]1CC[C@H](CC(=O)NCCOC)O[C@@H]1CO2 | -4.02%
52 | COc1ccc(/C=C2\CC3(OC(C)=O)CCCN2C3)cc1 (stereo not drawn) | 5.11%
53 | CCOC(=O)C1CCN(C(=O)C(C)(C)NC(=O)Nc2ccc(F)c(F)c2)CC1 | 0.69%
